HIF-2a block: HIF-2a inhibition | 786-0 RCC cells HIF-2a reporter, luciferase luminescence, overnight | inhibition, % at 18.8 µM | 360,000 compounds, 0.72% hits | AID 624352;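 active means inhibition of the luminescence signal of 40% or more relative to plate controls, in a single-dose primary screen at 18.75 µM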
KKLEB tox: CF airway cell cytotoxicity counter-screen | KKLEB CF airway cells viability, ATPlite luminescence, overnight; stronger effect = lower value; cells stimulated with P. aeruginosa culture filtrate | activity change (cytotoxicity), % at 5 µM | 360,000 compounds, 0.36% hits;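 active means corrected activity change at or below -50% at 5 µM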
TROY NFkB inh: inhibitors of TROY-dependent NF-kB signaling | Q293 LMP1-TROYcd NF-kB luciferase reporter, 4 h | inhibition, % at 10 µM | 360,000 compounds, 0.98% hits;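 active means compounds whose plate-normalised and pattern-corrected inhibition of the luciferase reporter signal at the single screening dose is 50% or more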
Peg3 prom inh: inhibitors of Peg3 promoter | HeLa PEG-Prom luciferase reporter, luminescence, overnight | inhibition, % at 20 µM | 360,000 compounds, 1.7% hits | AID 588405;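 active means inhibition of at least 50% at 20 µM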
TWEAK Fn14 block: inhibitors of TWEAK-Fn14 interaction signaling; TWEAK-stimulated Fn14 reporter cells, luciferase luminescence, 8 h; inhibition, % at 10 µM; 360,000 compounds, 2% hits; AID 1159606; in the data active means inhibition above about 50%
CF NFkB inh: inhibitors of cystic fibrosis induced NF-kB. KKLEB NF-kB-GFP reporter, PAF-induced, GFP fluorescence overnight. inhibition, % at 5 µM. 360,000 compounds, 0.86% hits. AID 588850;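 active means at least 50% inhibition at 5 µM, scaled per plate between neutral and stimulator controls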;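 further: PAF is a Pseudomonas aeruginosa culture filtrate used as stimulus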
Hits are given with their value; i = inactive; nt = no result shown. Only some compounds are listed: those with a hit (about 4% of all), similar ones and a draw of the others.

SMILES | HIF-2a block | KKLEB tox | TROY NFkB inh | Peg3 prom inh | TWEAK Fn14 block | CF NFkB inh
C#CCOCCOCCOCCNc1nc(N2CCN(C(=O)CCCCCCCCCCNC(=O)Cn3cc(CCCCCN)nn3)CC2)nc(N2CCN(C(=O)CCCCCCCCCCNC(=O)[C@H]([C@@H](C)CC)n3cc(CCCCCN)nn3)CC2)n1 | i | i | i | 96 | i | i
Cc1c(C(=O)NCc2ccc(C(F)(F)F)cc2)sc(=O)n1Cc1ccc(S(=O)(=O)N(C)C)cc1 | i | i | i | i | 57 | i
CCOC(=O)c1cn[nH]c1NC(=S)Nc1ccc(OC)cc1 | i | i | 62 | i | 76 | i
CC1Cc2cc(/C(O)=C3/C(=O)C(=O)N(Cc4ccco4)C3c3cccs3)ccc2O1 (configuration not stated) | i | i | 65 | i | 66 | i
CCOc1ccc(C(=O)N2CCCC(c3nc(-c4cccs4)no3)C2)cc1 (configuration not stated) | i | i | 63.6 | i | 62.8 | i
Nn1c(=S)[nH]c2sc3c(c2c1=O)CCCC3 | i | i | 75 | i | 53 | i
COc1cccc(C(c2c(NC(=O)c3ccco3)sc(C)c2C)N2CCOCC2)c1 (configuration not stated) | i | i | i | i | 81.6 | i
Cc1cccc([N+](=O)[O-])c1NC(=O)CSc1nnc2ccccn12 | i | i | i | i | i | i
O=C(O)c1ccsc1Cc1cccs1 | i | i | i | i | i | i
COc1ccc(NC(=O)COc2ccc(Br)cc2)c(OC)c1 | i | i | i | i | i | i
CCOC(=O)c1c(C)nn(-c2ccc(NC(=O)c3cccs3)cc2)c1C | i | i | i | i | i | i
Cc1cccc(OCc2nnc(SCC(=O)OC3CCCCC3)o2)c1 | i | i | i | i | i | i
O=[N+]([O-])c1ccc(Sc2ccc(F)cc2)nc1 | i | i | i | i | i | i
CCOc1ccccc1NC(=O)c1ccc(C(=O)Nc2ccccc2OCC)nc1 | i | i | i | i | i | i
Nc1ccc(N(c2ccccc2)c2ccc(N)cc2)cc1 | i | i | i | i | i | 87.0
CC(=C/c1ccccc1)/C=N/NC(=O)c1nnn(-c2nonc2N)c1CN1CCC(C)CC1 | i | i | i | i | i | i
CS(=O)(=O)N(CCC#N)Cc1ccc(/C=C2\C(=O)Nc3ccccc32)o1 | i | i | i | i | i | 50.0
C=CCn1c(SCC(=O)Nc2sccc2C(N)=O)nc2ccc(Cl)cc2c1=O | i | i | i | 52 | 73 | i
CC(=O)N1CCc2cc(S(=O)(=O)NC(CC(C)C)C(=O)Nc3ccc4c(c3)OCCO4)ccc21 (configuration not stated) | i | i | i | i | 57 | i
CC1CCN(CCn2c(=S)[nH]c3cc4c(cc3c2=O)OCO4)CC1 | i | i | i | i | i | i
COC(=O)C1=C(C)N(Cc2ccccc2)C(=NCc2ccccc2)N[C@H]1c1cccc(C(F)(F)F)c1 | i | i | i | 99 | i | i
CC(C)C[C@H]1CN([C@@H](CC(C)C)CN2CCC[C@@H]2CN2C(=S)NC[C@@H]2Cc2ccc(O)cc2)C(=S)N1CC1CCCCC1 | i | -54.8 | i | 94.6 | i | 64.9
COc1ccc(-c2n(Cc3ccccc3)c3ccccc3[n+]2Cc2ccccc2)cc1 | i | i | 50.1 | i | i | i
O=S(c1cc(Cl)cc(Cl)c1O)c1cc(Cl)cc(Cl)c1O | i | nt | 54.1 | nt | i | nt
O=C(CN1C(=O)c2ccccc2S1(=O)=O)c1ccccc1F | i | i | 77.7 | i | 93.1 | i
SMILES | HIF-2a block | KKLEB tox | TROY NFkB inh | Peg3 prom inh | TWEAK Fn14 block | CF NFkB inh
CC(OC(=O)c1cc2sccc2n1C)C(=O)NC(C)(C)C (configuration not stated) | i | i | i | i | i | i
Cc1ccc(C)c(S(=O)(=O)Nc2cc(SCC(=O)O)c(O)c3ccccc23)c1 | 66 | -54 | 59 | 97 | 94 | 81
O=C1C(Cl)=C(NCCc2ccccc2)C(=O)N1CCc1ccccc1 | i | i | i | i | i | i
O=C(NCc1ccco1)c1sc(=S)n2c1[nH]c(=O)c1ccccc12 | i | i | i | i | i | i
COCCn1c(N)c(C#N)c2nc3ccccc3nc21 | i | i | i | i | i | i
COC(=O)c1sccc1N/N=C/c1cccc(OC)c1O | i | i | i | i | 63 | i
Cc1nn2cc(-c3ncc(C(F)(F)F)cc3Cl)cnc2c1Br | i | i | 56 | i | 51 | i
O=C(/C=C/c1ccc(Cl)cc1)N1CCN(CCN2C(=O)c3cccc4cccc(c34)C2=O)CC1 | i | i | i | i | i | i
O=C(O)CCC(=O)N1CCN(S(=O)(=O)c2ccc3ccccc3c2)CC1 | i | i | i | i | i | i
Fc1cccc(CNc2ncnc3ccc(-c4ccc5c(c4)OCO5)cc23)c1 | i | i | i | i | i | i
COC(=O)c1cn[nH]c1NC(=S)Nc1ccc(Cl)c(Cl)c1 | i | i | 73 | i | 69 | i
Cn1cc([N+](=O)[O-])c(C(=O)Nc2ccn(Cc3c(F)c(F)cc(F)c3F)n2)n1 | i | i | i | 56 | i | i
O=C(Nc1ccccc1-c1ccccc1NC(=O)c1ccco1)c1ccco1 | i | i | nt | i | 66 | i
CCN(CC)CCCNc1nc2cc(OC)c(OC)cc2c2nc(-c3cccnc3)nn12 | i | i | i | i | i | i
O=C(N=C1c2ccccc2CN1c1cccc(Cl)c1)c1cccnc1 | i | i | i | i | i | i
Cc1cccc(C)c1NC(=S)N(CCN(C)C)Cc1cccs1 | i | i | i | i | i | i
O=C(O)CCn1nnc(-c2cccs2)n1 | i | i | i | i | i | i
Cc1ccc(C(=O)c2cc([N+](=O)[O-])ccc2N2CCOCC2)cc1 | i | i | i | 52 | i | i
CC(=O)Nc1ccc(C=NNC(=O)c2ccc(NS(=O)(=O)c3cccs3)cc2)cc1 | i | i | i | 100 | i | i
O=C(N/N=C\C=C\c1ccco1)c1cncc(Br)c1 | i | i | i | i | i | i
Cn1cnc([N+](=O)[O-])c1Sc1nnc(-c2cccnc2)n1C | i | i | i | i | i | i
COc1ccccc1C/C(N)=N/OC(=O)c1cccc([N+](=O)[O-])c1C | i | i | i | i | 90 | i
COc1cc(OC)c2cc(C(=O)N/N=C/c3cccc(OC)c3O)[nH]c2c1 | i | i | i | 56.7 | i | i

Screening data from PubChem.
